Assay results: PubChem BioAssay (EPA / NIEHS)
Records with an inconclusive call do not appear. A structure can be active in one record and inactive in another. Calls of active or inactive are those of the source. How the source made its calls, unless noted: active means hit-call score of the fitted dose curve at least 0.9, where 1 is the maximum; inactive means score below 0.9.

What follows are compounds tested against Nuclear receptor subfamily 4 group A member 2 (Homo sapiens) (UniProt P43354) (assay: ATG_NURR1_TRANS: Attagene TRANS-FACTORIAL HepG2 Assay for human Nuclear Receptor Related Protein 1 (NURR1) (AID 2282985; active means hit-call score of the fitted dose curve at least 0.9, where 1 is the maximum)). Settings: HepG2 Attagene TRANS reporter, mRNA readout.
Sequence of Nuclear receptor subfamily 4 group A member 2 (Homo sapiens) (P43354 whole entry, looked up, the tested form may be a part): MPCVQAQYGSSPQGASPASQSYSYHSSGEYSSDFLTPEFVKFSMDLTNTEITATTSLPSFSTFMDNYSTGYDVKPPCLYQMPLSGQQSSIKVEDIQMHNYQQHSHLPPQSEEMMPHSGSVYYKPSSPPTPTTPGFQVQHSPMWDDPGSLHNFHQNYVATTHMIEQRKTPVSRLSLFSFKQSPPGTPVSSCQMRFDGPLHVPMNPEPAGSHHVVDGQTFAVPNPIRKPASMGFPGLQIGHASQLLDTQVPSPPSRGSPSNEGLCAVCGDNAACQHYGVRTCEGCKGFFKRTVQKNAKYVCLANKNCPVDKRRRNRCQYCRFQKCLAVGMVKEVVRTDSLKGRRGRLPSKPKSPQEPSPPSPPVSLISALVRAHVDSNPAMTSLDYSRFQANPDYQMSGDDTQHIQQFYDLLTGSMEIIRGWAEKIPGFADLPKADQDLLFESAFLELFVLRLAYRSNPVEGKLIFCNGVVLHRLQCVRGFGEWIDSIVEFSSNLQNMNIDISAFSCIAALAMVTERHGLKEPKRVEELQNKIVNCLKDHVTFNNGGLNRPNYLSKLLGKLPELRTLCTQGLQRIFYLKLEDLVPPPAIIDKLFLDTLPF
Method in brief: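 Chimeric NR-Gal4 fusion activity measured in HepG2 after 24 h treatment. Reporter transcripts detected by RT-PCR and capillary electrophoresis fluorescence; positive-direction curve fitting against DMSO.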
In the case of `C[C@]12CC[C@@H]3c4ccc(O)cc4C[C@@H](CCCCCCCCCS(=O)CCCC(F)(F)C(F)(F)F)[C@H]3[C@@H]1CC[C@@H]2O` (some centres not stated), the outcome is reported as “inactive”. `COC(=O)c1cccc(C)c1S(=O)(=O)NC(=O)Nc1nc(OCC(F)(F)F)nc(N(C)C)n1` was tested, and the outcome was “inactive”. For `CC1(C)C(C=C(Cl)Cl)C1C(=O)OCc1cccc(Oc2ccccc2)c1` (configuration not stated), the outcome was “inactive”. In the case of `CCC(C)OC(=O)N1CCCCC1CCO` (configuration not stated), the outcome is reported as “inactive”. In the case of `CCC(O)=C1C(=O)CC(C(=O)O)CC1=O` (configuration not stated), the outcome is reported as “inactive”. With `CCOC(=O)c1ccc(O)cc1` the outcome was “inactive”. `CC(C)(c1ccc(O)cc1)c1ccc(O)cc1` was tested, and the AC50 was 44 µM (active) and the outcome was “inactive”. For `CCCCOC(=O)[C@@H](C)Oc1ccc(Oc2ccc(C(F)(F)F)cn2)cc1`, the outcome was “inactive”. In the case of `COC(=O)c1ccccc1S(=O)(=O)NC(=O)Nc1nc(OC(F)F)cc(OC(F)F)n1`, the outcome is reported as “inactive”. `CC(C)CCCCCCc1ccc(O)cc1` was tested, and the AC50 was 11.1 µM (active) and the outcome was “inactive”. In the case of `CCOC(=O)NCCOc1ccc(Oc2ccccc2)cc1`, the outcome is reported as “inactive”. `O=C(O)c1ccccc1` was tested, and the outcome was “inactive”. In the case of `N#CSCSc1nc2ccccc2s1`, the AC50 is reported as 11.6 µM (active) and the outcome is reported as “inactive”. `CCN(Cc1c(F)cccc1Cl)c1c([N+](=O)[O-])cc(C(F)(F)F)cc1[N+](=O)[O-]` was tested, and the outcome was “inactive”. With `S=C(S)NCCNC(=S)S.[Mn+2].[S-]C([S-])=NCCN=C([S-])[S-].[Zn+2]` the outcome was “inactive”. For `OB(O)O`, the outcome was “inactive”. For `O=C(c1ccc(O)cc1O)c1ccc(O)cc1O`, the outcome was “inactive”. With `CC(=O)S[C@@H]1CC2=CC(=O)CC[C@]2(C)[C@H]2CC[C@@]3(C)[C@@H](CC[C@@]34CCC(=O)O4)[C@H]12` the outcome was “inactive”. For `C#C[C@]1(O)CC[C@H]2[C@@H]3CCC4=CC(=O)CC[C@@H]4[C@H]3CC[C@@]21CC`, the outcome was “inactive”. For `CCCCC(CC)CN1C(=O)C2C3C=CC(C3)C2C1=O` (configuration not stated), the outcome was “inactive”. `CCCCOC(=O)C(C)Oc1ccc(Oc2ccc(C(F)(F)F)cn2)cc1` (configuration not stated) was tested, and the outcome was “inactive”. `CCCOC(=O)c1ccc(C(=O)OCCC)nc1` was tested, and the outcome was “inactive”. `O=C(c1ccccc1)C1CCCCC1` was tested, and the outcome was “inactive”. For `COc1c(Cl)ccc(Cl)c1C(=O)O`, the AC50 was 59.2 µM (active). `CCSC(=O)N(CC(C)C)CC(C)C` was tested, and the outcome was “inactive”.

Each compound was assayed against Transcriptional activator Myb (Homo sapiens) (UniProt P10242) (assay: ATG_Myb_CIS: Attagene CIS-FACTORIAL HepG2 Assay for human Myeloblastosis (Myb) Proto-Oncogene Transcription Factor (AID 2282986)). Settings: HepG2 Attagene CIS-FACTORIAL Myb reporter transcription; actives raise or lower the signal.
Sequence of Transcriptional activator Myb (Homo sapiens) (P10242 whole entry, looked up): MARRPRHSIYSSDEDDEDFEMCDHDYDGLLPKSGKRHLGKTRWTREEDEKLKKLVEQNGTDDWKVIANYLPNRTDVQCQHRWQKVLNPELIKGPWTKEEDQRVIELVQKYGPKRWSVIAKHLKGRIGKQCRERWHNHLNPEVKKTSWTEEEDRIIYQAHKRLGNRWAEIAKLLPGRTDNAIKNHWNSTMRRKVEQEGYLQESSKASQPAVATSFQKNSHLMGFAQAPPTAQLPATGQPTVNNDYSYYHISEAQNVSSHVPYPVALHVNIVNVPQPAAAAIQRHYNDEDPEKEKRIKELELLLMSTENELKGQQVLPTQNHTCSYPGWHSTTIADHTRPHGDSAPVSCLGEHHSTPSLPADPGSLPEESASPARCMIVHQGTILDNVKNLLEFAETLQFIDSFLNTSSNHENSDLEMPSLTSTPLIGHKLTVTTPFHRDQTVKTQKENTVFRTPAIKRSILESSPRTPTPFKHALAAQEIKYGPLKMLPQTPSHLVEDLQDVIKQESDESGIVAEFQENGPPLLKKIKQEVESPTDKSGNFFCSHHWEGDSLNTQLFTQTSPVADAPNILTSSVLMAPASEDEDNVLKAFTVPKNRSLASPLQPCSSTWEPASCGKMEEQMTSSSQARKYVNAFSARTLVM
Method in brief: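 After 24 h of compound dosing, total RNA from transfected HepG2 cells is reverse-transcribed and the reporter sequences amplified, labeled and separated by capillary electrophoresis. Values come from bidirectional fitting against DMSO.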
With `C[C@]12CC[C@@H]3c4ccc(O)cc4C[C@@H](CCCCCCCCCS(=O)CCCC(F)(F)C(F)(F)F)[C@H]3[C@@H]1CC[C@@H]2O` (some centres not stated) the outcome was “inactive”. `COC(=O)c1cccc(C)c1S(=O)(=O)NC(=O)Nc1nc(OCC(F)(F)F)nc(N(C)C)n1` was tested, and the outcome was “inactive”. For `CC1(C)C(C=C(Cl)Cl)C1C(=O)OCc1cccc(Oc2ccccc2)c1` (configuration not stated), the outcome was “inactive”. In the case of `CCC(C)OC(=O)N1CCCCC1CCO` (configuration not stated), the outcome is reported as “inactive”. For `CCC(O)=C1C(=O)CC(C(=O)O)CC1=O` (configuration not stated), the outcome was “inactive”. With `CCOC(=O)c1ccc(O)cc1` the outcome was “inactive”. With `O=C(O)C1(C(=O)Nc2ccc(Cl)cc2Cl)CC1` the outcome was “inactive”. `c1ccc(Nc2ccccc2)cc1` was tested, and the outcome was “inactive”. For `CC(C)(c1ccc(O)cc1)c1ccc(O)cc1`, the outcome was “inactive”. In the case of `CCCCOC(=O)[C@@H](C)Oc1ccc(Oc2ccc(C(F)(F)F)cn2)cc1`, the outcome is reported as “inactive”. `COC(=O)c1ccccc1S(=O)(=O)NC(=O)Nc1nc(OC(F)F)cc(OC(F)F)n1` was tested, and the outcome was “inactive”. With `COC(=O)c1ccc(CNS(C)(=O)=O)cc1S(=O)(=O)NC(=O)Nc1nc(OC)cc(OC)n1` the outcome was “inactive”. With `CC(C)CCCCCCc1ccc(O)cc1` the outcome was “inactive”. In the case of `CCOC(=O)NCCOc1ccc(Oc2ccccc2)cc1`, the outcome is reported as “inactive”. For `O=C(O)c1ccccc1`, the outcome was “inactive”. `CCCN(CCC)c1c([N+](=O)[O-])cc(C(F)(F)F)c(N)c1[N+](=O)[O-]` was tested, and the outcome was “inactive”. In the case of `N#CSCSc1nc2ccccc2s1`, the outcome is reported as “inactive”. `CCN(Cc1c(F)cccc1Cl)c1c([N+](=O)[O-])cc(C(F)(F)F)cc1[N+](=O)[O-]` was tested, and the outcome was “inactive”. In the case of `CCCN(CCC)C(=O)SCC`, the outcome is reported as “inactive”. For `S=C(S)NCCNC(=S)S.[Mn+2].[S-]C([S-])=NCCN=C([S-])[S-].[Zn+2]`, the outcome was “inactive”. `OB(O)O` was tested, and the outcome was “inactive”. `O=C(c1ccc(O)cc1O)c1ccc(O)cc1O` was tested, and the outcome was “inactive”. `CC(=O)S[C@@H]1CC2=CC(=O)CC[C@]2(C)[C@H]2CC[C@@]3(C)[C@@H](CC[C@@]34CCC(=O)O4)[C@H]12` was tested, and the outcome was “inactive”. In the case of `C#C[C@]1(O)CC[C@H]2[C@@H]3CCC4=CC(=O)CC[C@@H]4[C@H]3CC[C@@]21CC`, the outcome is reported as “inactive”. `CCCCC(CC)CN1C(=O)C2C3C=CC(C3)C2C1=O` (configuration not stated) was tested, and the outcome was “inactive”. With `CCCCOC(=O)C(C)Oc1ccc(Oc2ccc(C(F)(F)F)cn2)cc1` (configuration not stated) the outcome was “inactive”. With `CCCOC(=O)c1ccc(C(=O)OCCC)nc1` the outcome was “inactive”. For `O=C(c1ccccc1)C1CCCCC1`, the outcome was “inactive”. With `COc1c(Cl)ccc(Cl)c1C(=O)O` the outcome was “inactive”. For `CCSC(=O)N(CC(C)C)CC(C)C`, the outcome was “inactive”.

Each compound was assayed against Nuclear respiratory factor 1 (Homo sapiens) (UniProt Q16656) (assay: ATG_NRF1_CIS: Attagene CIS-FACTORIAL HepG2 Assay for human Nuclear Respiratory Factor 1 (NRF1) Orphan Gene (AID 2282987)). Settings: HepG2 NRF1 cis-element reporter, Attagene multiplex; actives raise or lower the signal.
Sequence of Nuclear respiratory factor 1 (Homo sapiens) (Q16656 whole entry, looked up): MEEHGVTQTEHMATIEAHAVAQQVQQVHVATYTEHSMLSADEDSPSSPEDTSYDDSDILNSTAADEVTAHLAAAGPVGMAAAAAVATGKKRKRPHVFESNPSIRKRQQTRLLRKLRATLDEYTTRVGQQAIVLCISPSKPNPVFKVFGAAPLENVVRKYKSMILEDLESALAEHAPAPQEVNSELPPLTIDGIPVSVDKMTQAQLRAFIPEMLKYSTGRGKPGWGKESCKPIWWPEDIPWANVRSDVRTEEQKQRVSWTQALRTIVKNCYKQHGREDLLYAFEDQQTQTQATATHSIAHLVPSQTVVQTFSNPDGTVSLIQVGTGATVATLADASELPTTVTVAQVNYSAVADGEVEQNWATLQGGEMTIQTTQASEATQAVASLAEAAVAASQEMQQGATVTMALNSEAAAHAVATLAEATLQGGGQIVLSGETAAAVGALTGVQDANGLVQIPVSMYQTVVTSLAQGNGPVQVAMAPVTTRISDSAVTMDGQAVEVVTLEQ
Method in brief: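 Measured: fluorescent reporter-specific RT-PCR products from transfected HepG2 cells, separated by capillary electrophoresis. Exposure lasted 24 h. Analysis used bidirectional curve fitting with DMSO as negative control.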
With `C[C@]12CC[C@@H]3c4ccc(O)cc4C[C@@H](CCCCCCCCCS(=O)CCCC(F)(F)C(F)(F)F)[C@H]3[C@@H]1CC[C@@H]2O` (some centres not stated) the outcome was “inactive”. For `COC(=O)c1cccc(C)c1S(=O)(=O)NC(=O)Nc1nc(OCC(F)(F)F)nc(N(C)C)n1`, the outcome was “inactive”. In the case of `CC1(C)C(C=C(Cl)Cl)C1C(=O)OCc1cccc(Oc2ccccc2)c1` (configuration not stated), the outcome is reported as “inactive”. With `CCC(C)OC(=O)N1CCCCC1CCO` (configuration not stated) the outcome was “inactive”. For `CCC(O)=C1C(=O)CC(C(=O)O)CC1=O` (configuration not stated), the outcome was “inactive”. `CCOC(=O)c1ccc(O)cc1` was tested, and the outcome was “inactive”. In the case of `O=C(O)C1(C(=O)Nc2ccc(Cl)cc2Cl)CC1`, the outcome is reported as “inactive”. For `c1ccc(Nc2ccccc2)cc1`, the outcome was “inactive”. `CC(C)(c1ccc(O)cc1)c1ccc(O)cc1` was tested, and the AC50 was 62.2 µM (active) and the outcome was “inactive”. `CCCCOC(=O)[C@@H](C)Oc1ccc(Oc2ccc(C(F)(F)F)cn2)cc1` was tested, and the outcome was “inactive”. `COC(=O)c1ccccc1S(=O)(=O)NC(=O)Nc1nc(OC(F)F)cc(OC(F)F)n1` was tested, and the outcome was “inactive”. In the case of `COC(=O)c1ccc(CNS(C)(=O)=O)cc1S(=O)(=O)NC(=O)Nc1nc(OC)cc(OC)n1`, the outcome is reported as “inactive”. With `CC(C)CCCCCCc1ccc(O)cc1` the AC50 was 15.7 µM (active) and the outcome was “inactive”. `CCOC(=O)NCCOc1ccc(Oc2ccccc2)cc1` was tested, and the outcome was “inactive”. `O=C(O)c1ccccc1` was tested, and the outcome was “inactive”. `CCCN(CCC)c1c([N+](=O)[O-])cc(C(F)(F)F)c(N)c1[N+](=O)[O-]` was tested, and the outcome was “inactive”. In the case of `N#CSCSc1nc2ccccc2s1`, the AC50 is reported as 16.7 µM (active) and the outcome is reported as “inactive”. In the case of `CCN(Cc1c(F)cccc1Cl)c1c([N+](=O)[O-])cc(C(F)(F)F)cc1[N+](=O)[O-]`, the outcome is reported as “inactive”. `CCCN(CCC)C(=O)SCC` was tested, and the outcome was “inactive”. For `S=C(S)NCCNC(=S)S.[Mn+2].[S-]C([S-])=NCCN=C([S-])[S-].[Zn+2]`, the outcome was “inactive”. With `OB(O)O` the outcome was “inactive”. `O=C(c1ccc(O)cc1O)c1ccc(O)cc1O` was tested, and the AC50 was 46.5 µM (active) and the outcome was “inactive”. `CC(=O)S[C@@H]1CC2=CC(=O)CC[C@]2(C)[C@H]2CC[C@@]3(C)[C@@H](CC[C@@]34CCC(=O)O4)[C@H]12` was tested, and the outcome was “inactive”. With `C#C[C@]1(O)CC[C@H]2[C@@H]3CCC4=CC(=O)CC[C@@H]4[C@H]3CC[C@@]21CC` the outcome was “inactive”. In the case of `CCCCC(CC)CN1C(=O)C2C3C=CC(C3)C2C1=O` (configuration not stated), the outcome is reported as “inactive”. `CCCCOC(=O)C(C)Oc1ccc(Oc2ccc(C(F)(F)F)cn2)cc1` (configuration not stated) was tested, and the outcome was “inactive”. `CCCOC(=O)c1ccc(C(=O)OCCC)nc1` was tested, and the outcome was “inactive”. For `O=C(c1ccccc1)C1CCCCC1`, the outcome was “inactive”. For `COc1c(Cl)ccc(Cl)c1C(=O)O`, the outcome was “inactive”. `CCSC(=O)N(CC(C)C)CC(C)C` was tested, and the outcome was “inactive”.
